From PubChem BioAssay (NCI)
Compounds without any hit were thinned out: in the full panel of roughly 83,000, 20% have a hit.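 The test compound was applied at a single concentration to cells in 96-well plates for 48 hours, and percent growth was recorded.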 Unmarked numbers belong to inactive results. Activity calls are given as the source filed them. The calls were made as follows: active = growth percent below 10; inactive = the rest.

How the values were obtained:
Experiment in all cases: NCI-60 one-dose screen, 48 h (100 = growth as untreated, 0 = no growth, -100 = all killed)
Details in all cases: 10 µM unless noted
SK-MEL-2 melanoma = tested on: SK-MEL-2 melanoma
EKVX NSCLC = tested on: EKVX NSCLC
SN12C renal = tested on: SN12C renal
TK-10 renal = tested on: TK-10 renal
ACHN renal = tested on: ACHN renal
CAKI-1 renal = tested on: CAKI-1 renal
A498 renal = tested on: A498 renal
CCRF-CEM leukemia = tested on: CCRF-CEM leukemia
MOLT-4 leukemia = tested on: MOLT-4 leukemia
SR leukemia = tested on: SR leukemia
RPMI-8226 leukemia = tested on: RPMI-8226 leukemia
OVCAR-5 ovarian = tested on: OVCAR-5 ovarian
OVCAR-4 ovarian = tested on: OVCAR-4 ovarian
SK-OV-3 ovarian = tested on: SK-OV-3 ovarian
IGROV1 ovarian = tested on: IGROV1 ovarian
OVCAR-3 ovarian = tested on: OVCAR-3 ovarian
HS 578T breast = tested on: HS 578T breast
NCI/ADR-RES ovarian = tested on: NCI/ADR-RES ovarian
UO-31 renal = tested on: UO-31 renal
OVCAR-8 ovarian = tested on: OVCAR-8 ovarian

Compound | growth (SK-MEL-2 melanoma) | growth (EKVX NSCLC) | growth (SN12C renal) | growth (TK-10 renal) | growth (ACHN renal) | growth (CAKI-1 renal) | growth (A498 renal) | growth (CCRF-CEM leukemia) | growth (MOLT-4 leukemia) | growth (SR leukemia) | growth (RPMI-8226 leukemia) | growth (OVCAR-5 ovarian) | growth (OVCAR-4 ovarian) | growth (SK-OV-3 ovarian) | growth (IGROV1 ovarian) | growth (OVCAR-3 ovarian) | growth (HS 578T breast) | growth (NCI/ADR-RES ovarian) | growth (UO-31 renal) | growth (OVCAR-8 ovarian)
O=C1c2cc3c(cc2-c2c1c1ccc(Cl)cc1c(=O)n2C[C@H](O)[C@@H](O)[C@H](O)CO)OCO3 | -67% (active) | 20.5% | -5.37% (active) | -48.7% (active) | -58.7% (active) | -8.82% (active) | -77% (active) | 8.41% (active) | 2.33% (active) | 0.866% (active) | 0.957% (active) | -2.44% (active) | 18.6% | -23.1% (active) | 9.99% (active) | -10.4% (active) | 11.3% | 7.03% (active) | – | –
c1cnc2[nH]cc(-c3csc(-c4cn(CCCN5CCCCC5)c5ccccc45)n3)c2c1 | 93.7% | 65.8% | 63.4% | 115% | – | – | 83.8% | 6.17% (active) | -10.6% (active) | -31.4% (active) | -26.8% (active) | 92.5% | 75.7% | 94.2% | 34.6% | 60.4% | 73.3% | 68.1% | 43.8% | 69.7%
C[C@@H](Oc1ccc(C(=O)NS(=O)(=O)C(C)(C)C)cc1C(F)(F)F)c1ccc(Oc2ccccc2)cn1 | 38.2% | 65% | 61.2% | 79.1% | 61.8% | 38.8% | -0.737% (active) | 25.9% | 57.3% | 29.7% | 71.5% | 86.5% | 67.2% | 69.6% | 37.4% | 8.19% (active) | 4.34% (active) | 66.4% | – | 41.2%
CCSc1sc(-c2ccc(C)cc2)nc1[P+](c1ccccc1)(c1ccccc1)c1ccccc1 | -56.9% (active) | 6.99% (active) | 2.07% (active) | -6.69% (active) | -44.8% (active) | -9.03% (active) | -46.1% (active) | 8.77% (active) | -48.8% (active) | -17.9% (active) | -33.9% (active) | 18.3% | -4.21% (active) | -23.1% (active) | -8.55% (active) | -12.7% (active) | -3.68% (active) | -5.4% (active) | – | 1.31% (active)
O=C1/C(=C\c2ccco2)SC(=S)N1CCc1ccc(O)cc1 | 104% | 91.1% | 91.6% | 130% | 96% | 83.4% | 97.1% | 44.8% | 82.2% | 95.7% | 83.1% | 103% | 90.3% | 100% | 94.6% | 105% | 99.5% | 103% | – | 102%
COc1cc2nc(Cl)nc(Nc3cccc(C(=O)/C=C/c4ccccc4)c3)c2cc1OC | 86.8% | 81.5% | 59.5% | 143% | 13.7% | 48.4% | 90.6% | 28.9% | 34.5% | 8.85% (active) | -2.13% (active) | 68.9% | 70.6% | 81.1% | 37.3% | 38.2% | 98.5% | 49.9% | – | 49.6%
CCN(CC)C(=O)CCCCCn1c2ccccc2c2c3c(c4c5ccccc5[nH]c4c21)C(=O)N(O)C3=O | 61.4% | 64.1% | 33.2% | 68.3% | -64.8% (active) | -59% (active) | 69.1% | 21.3% | -0.333% (active) | 5.8% (active) | 16.1% | 104% | 56.6% | 79.5% | 27.6% | 46.5% | 71.1% | 12.7% | – | 20.8%
COc1cccc(-c2nn(-c3ccccc3)cc2-c2ccnc(NCCCNS(=O)(=O)c3ccccc3)c2)c1 | 29.7% | 46.5% | 38.7% | 46.9% | 28.1% | 48.4% | 42.3% | 14.4% | 8.92% (active) | 2.99% (active) | 18.4% | 67.2% | 39.6% | 43% | 31.3% | 41.3% | 37.5% | 21.1% | – | 16%
CCN1CCN(c2nc(C)cc(N(CCCNc3ccnc4cc(Cl)ccc34)Cc3ccco3)n2)CC1 | 75.1% | 63.1% | 50.6% | 108% | – | – | 78.1% | 42% | 43.5% | -16.5% (active) | 8.04% (active) | 79.7% | 59.7% | 97.2% | 51.2% | 53% | 70.3% | 55.8% | 33.1% | 58.5%
O=S(=O)(NCCNc1cc(-c2cn(-c3ccccc3)nc2-c2cccc(O)c2)ccn1)c1ccc(F)cc1 | 22.2% | 56.1% | 44.2% | 46.2% | 27.3% | 37.1% | 36.2% | 5.95% (active) | 4.37% (active) | -5.97% (active) | 9.5% (active) | 62.9% | 41.3% | 46.4% | – | 35.8% | 15.7% | 17.9% | – | 23.7%
O=C(CCCCCn1c2ccccc2c2c3c(c4c5ccccc5[nH]c4c21)C(=O)N(O)C3=O)N1CCOCC1 | 72.5% | 77.7% | – | 70.7% | 29.4% | -22.9% (active) | 26.9% | 5.19% (active) | -14.9% (active) | 8.26% (active) | 14.9% | 116% | 64.5% | 70.4% | – | 40.9% | 66.5% | 73.7% | 29.6% | 41.7%
NCCn1cc(-c2nc(-c3c[nH]c4ncccc34)cs2)c2cc(F)ccc21 | 94.7% | 48.6% | – | 142% | 76.4% | – | 91.4% | 49% | 57% | -5.68% (active) | 59.2% | 92.6% | 59.8% | 78.9% | 47.1% | 85.6% | 81.9% | 86.4% | 53.3% | 76.1%
COc1cc(NC(C)CN(CC(C)C)C(C)C)c2ncccc2c1 (stereo unspecified) | 113% | 105% | – | 120% | 99.3% | – | 97.6% | 114% | 96.6% | 90.2% | 102% | 109% | 40.2% | 101% | 110% | 92.9% | 115% | 93.3% | 87.6% | 90.1%
CSc1ccc(N(C)c2nc(C)nc3c2CCC3)cc1 | 24% | 52.6% | – | 56.6% | 18.3% | 20.5% | -8.39% (active) | 8.07% (active) | 6.54% (active) | 1.95% (active) | 23.5% | 33.2% | 38.2% | 19.5% | 31.3% | 5.43% (active) | 29.8% | 8.05% (active) | 29.3% | 12%
O=C1CN(c2ccccc2)C(=O)C1C(=O)Nc1ccc(Cl)c(Cl)c1 (stereo unspecified) | 18.1% [100 µM] | 47.4% [100 µM] | 17.6% [100 µM] | 26.4% [100 µM] | 2.16% [100 µM] (active) | – | 11.3% [100 µM] | 35.9% [100 µM] | 6.47% [100 µM] (active) | 1.54% [100 µM] (active) | 34.9% [100 µM] | 36.3% [100 µM] | 0.243% [100 µM] (active) | – | 20.9% [100 µM] | 39.3% [100 µM] | 32.8% [100 µM] | 21.6% [100 µM] | – | -9.87% [100 µM] (active)
CCCCC[C@H]1C/C=C2/C(=O)C=C[C@@H]2C/C=C\CCCC(=O)O[C@@H](CCCCC)C/C=C2/C(=O)C=C[C@@H]2C/C=C\CCCC(=O)O1 | -60% (active) | -68.3% (active) | – | -83.4% (active) | -93.4% (active) | – | -84.8% (active) | -3.81% (active) | -15.8% (active) | -21.5% (active) | -30.4% (active) | -68.2% (active) | -74.3% (active) | -52.7% (active) | -68.3% (active) | -93.5% (active) | 4.33% (active) | -2.14% (active) | -97.1% (active) | -20.7% (active)
Cc1csc(-c2ccc3c(c2)COC3(CCCN(C)C)c2ccc(F)cc2)c1 (stereo unspecified) | 25.8% | 72.2% | – | 55% | 63.6% | 27.7% | 86.2% | 11.3% | -17.4% (active) | -3.41% (active) | -31.5% (active) | 72.1% | 45.9% | – | 17.2% | 58.7% | 47.7% | 78.6% | 44.7% | 39%
O=C(/C=C\c1ccc2c(c1)OCO2)/C=C/c1ccc2c(c1)OCO2 | 127% | 82.4% | – | 96.1% | 88.3% | 89.2% | 126% | 31.4% | 35.2% | 10.5% | -9.97% (active) | 108% | 84.9% | 92% | 88.9% | 69.5% | – | 92.1% | 76.3% | 101%
NC(=O)NCC1CCCCC1 | 105% | 96.6% | – | 95.5% | 106% | 89.3% | 104% | 99.3% | 91.9% | 99.4% | 108% | – | 102% | 109% | 101% | 109% | 112% | 95.1% | 92.9% | 114%
Cn1cc(-c2nc(-c3c[nH]c4ncccc34)cs2)c2cc(Br)ccc21 | 77.6% | 75.2% | 87.1% | 63.5% | 58.7% | 78% | 68.4% | 58.9% | 69.1% | – | 72.6% | 82.9% | – | 91.9% | 76% | 118% | 98% | 75% | – | 104%
CN(CSc1ccc(Cl)cc1)c1ccc(CSc2ccc(Cl)cc2)cc1 | 78.1% | 86.8% | – | 87.1% | 87.4% | 44.7% | 71.8% | 6.37% (active) | 8.87% (active) | – | 18% | 120% | 67.9% | 108% | 42.9% | 62.6% | 93.3% | 91.7% | 26.6% | 93.3%
Cc1cc(N2CCOCC2)nc(N(CCCNc2ccnc3cc(Cl)ccc23)Cc2ccco2)n1 | 11.9% | 49.4% | 40.4% | 47.9% | 46.9% | – | 45.2% | 30.6% | 9.42% (active) | -11.4% (active) | 19.4% | 38.9% | 50.4% | 50.1% | 10.9% | 2.02% (active) | 69.5% | 12.1% | – | 46.3%
CCOc1ccc(NC(=O)c2ccoc2COc2ccccc2)cc1 | 106% | 96.1% | – | 101% | 106% | 95.7% | 108% | 95% | 97% | 113% | 91.8% | 103% | 101% | 106% | 93.5% | 109% | 105% | 102% | 79.8% | 104%
Cn1cc(-c2csc(-c3cn(CCN)c4ccc(Br)cc34)n2)c2cccnc21 | 110% | 74.9% | – | 116% | 50.8% | – | 83.9% | 39.8% | 13.5% | 9.41% (active) | 59.5% | – | 54.3% | 91.6% | 38.8% | 72.5% | 74.5% | 86.4% | 61.4% | 76.5%
CCOC(=O)C/C(=C\c1ccccc1)C(C)=O | 89.3% | 102% | – | 96.3% | 107% | 94.5% | 114% | 90.3% | 93.8% | 96.7% | 95% | 108% | 112% | 75.1% | 109% | 107% | 108% | 110% | 99.3% | 90.9%
